# Records with an inconclusive call do not appear. A call without a number means that no potency is given here. Activity calls are given as the source filed them. Unless noted, the call rests on the fitted dose curve; in most records, active means well fitted curve in the direction sought with a large enough effect; inconclusive means small, poorly fitted or top-dose-only effect, or another doubt; inactive means no such curve, though single readings can be large; an effect the other way counts as inactive or inconclusive.
# Legend:
# [1] = biological target: Cytochrome P450 3A4 (Homo sapiens) (UniProt P08684); test: qHTS Assay for Inhibitors and Substrates of Cytochrome P450 3A4 (AID 884); conditions: recombinant CYP3A4, Luciferin-PPXE luminescence; series mostly up to 57.1 µM; further: nearly all actives have a fitted effect of over 50% in size; further: potency means the concentration at half of the fitted maximal effect
# In short: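 Luminescent readout of luciferin produced by CYP3A4 (20 nM) dealkylation of Luciferin-PPXE, 25 uM (its KM). NADPH-driven reaction ran 60 min at RT after 10 min compound preincubation; data scaled to 57 uM ketoconazole as 100% inhibition.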
# [2] = biological target: Cytochrome P450 3A4 (Homo sapiens) (UniProt P08684); test: qHTS Assay for Activators of Cytochrome P450 3A4 (AID 885); conditions: recombinant CYP3A4, Luciferin-PPXE luminescence, 60 min; series mostly up to 57.1 µM; further: nearly all actives have a fitted effect of over 65% in size
# In short: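 CYP3A4 activity: Luciferin-PPXE O-dealkylation, 25uM substrate, 200mM KPO4, RT throughout. Read-out is luciferase luminescence; higher values reflect activation.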
# [3] = qHTS Assay for Lipid Storage Modulators (AID 1519; calls by dose curve); conditions: Drosophila S3 cells, BODIPY lipid droplet/cell ratio, laser cytometry, cells loaded with oleic acid
# In short: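 Cells seeded at 5,000 per well were treated with compounds over a concentration series and loaded with oleic acid (400 uM, as added). Lipid droplet fluorescence (488 nm excitation, 500-530 nm channel) was read by laser-scanning cytometry and normalized to 20 uM Triacsin C.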
# [4] = biological target: DNA repair nuclease/redox regulator APEX1 (Homo sapiens) (UniProt P27695); test: qHTS Validation Assay for Inhibitors of the Human Apurinic/apyrimidinic Endonuclease 1 (APE1) (AID 1705;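 further: TAMRA fluorescence gain over two minutes as APE1 cuts a quenched THF abasic duplex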); conditions: purified APE1 endonuclease activity, fluorescence, titration; series mostly up to 57.1 µM
# In short: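 Fluorogenic double-stranded THF abasic-site substrate (5'-TAMRA/3'-BHQ-2), 50 nM final. Enzyme preincubated with compound 15 min at room temperature, then substrate added. Kinetic fluorescence (ex 525/em 598 nm) read three times at 60 s intervals; activity taken as third-minus-first read difference.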
# [5] = Counterscreen for APE1 Inhibitors: Fluorescent Dye Displacement Validation Assay (AID 1707); conditions: fluorescent dye displacement from DNA; series mostly up to 57.1 µM
# In short: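 Signal: ThO fluorescence (ex 480 nm/em 540 nm) on binding 50 nM dsDNA; displacement by test compound reduces it. Conditions: 250 nM dye, 50 mM Tris-HCl pH7.5, 2 mM MgCl2, 50mM NaCl, 0.01% Tween-20.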
# [6] = biological target: Endonuclease 4 (Escherichia coli (strain K12)) (UniProt P0A6C1); test: Counterscreen for APE1 Inhibitors: qHTS Validation Assay for Inhibitors of Endonuclease IV (AID 1708); conditions: E. coli endonuclease IV, DNA cleavage fluorescence; series mostly up to 57.1 µM
# In short: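 Enzyme (2 nM) + compound, 15 min RT; add 50 nM TAMRA/BHQ-2 THF-site dsDNA; kinetic read ex525/em598, 3 reads/60 s; activity = read 3 − read 1. Buffer Tris pH 7.5, 50 mM NaCl, 2 mM MgCl2, DTT, Tween-20.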
# [7] = Confirmation and Secondary Assay for Modulators of Hemoglobin Beta Chain Splicing at IVS2 654 locus (AID 910); conditions: HeLa EGFP-654 splicing reporter, GFP fluorescence, 48 h; series mostly up to 46.1 µM
# In short: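 HeLa cells stably carrying EGFP interrupted by mutant beta-globin IVS2-654 intron (CMV-driven) were treated with compound for 2 days at 37C; corrected splicing was scored as total peak GFP intensity per well (488 nm excitation, 500-520 nm emission).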
# [8] = Confirmation and Secondary Assay for Modulators of Hemoglobin Beta Chain Splicing at IVS2 705 locus (AID 930); conditions: HeLa EGFP-705 splicing reporter, GFP fluorescence, 48 h; series mostly up to 46.1 µM;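 further: HeLa cells stably expressing the EGFP-705 splicing reporter; GFP fluorescence per well restored by corrected splicing of the IVS2-705 intron in EGFP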
# In short: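 Fluorescence gain (488 nm laser, 500-520 nm PMT) reflects restored correct splicing of a mutant IVS2-705 intron inside EGFP in stably transfected HeLa cells after 2-day compound treatment.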
# [9] = qHTS Assay for Identification of Small Molecule Antagonists for NFkB Signaling Pathway (AID 895; active means well fitted inhibition curve with a large enough effect in the signal ratio, with a control signal flat, not every such curve was filed as active; the % refers to the signal ratio); conditions: NFkB beta-lactamase reporter cells, FRET ratio 460/530, stimulated with 10 pM TNF alpha; series mostly up to 38.3 µM
# In short: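 NFkB-bla ME-180 cervical carcinoma cells with beta-lactamase reporter under NFkB response element; compounds added, then TNF alpha at 10 pM final (EC50), 5 h at 37 C. LiveBLAzer substrate 2 h, room temperature; emission 460/530 nm at 405 nm excitation.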
# [10] = qHTS Assay for Identification of Small Molecule Agonists for Thrombopoietin (TPO) Signaling Pathway (AID 917); conditions: TPO signaling pathway reporter cells, agonist qHTS; stimulated with TPO at its EC50; further: potency means the concentration at half of the fitted maximal effect
# In short: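 Stimulation at the TPO EC50 (26 pM final) was used to detect activators. Ba/F3 mouse cells bearing human TPO receptor and a luciferase reporter under the Glycoprotein IIb promoter were exposed to compounds for 24 hrs at 37 C.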
# [11] = biological target: Muscarinic acetylcholine receptor M1 (Rattus norvegicus) (UniProt P08482); test: qHTS Assay for Antagonists of Acetylcholine Muscarinic M1 Receptor: Measurement of IP-One Response (AID 944); conditions: CHO-M1 cells, IP-One HTRF, antagonist mode; series mostly up to 46.1 µM; further: nearly all actives have a fitted effect of over 75% in size
# In short: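 Antagonist mode with rat M1 receptor transfected into CHO cells. Compound is added first for 10 min, carbachol at its EC80 follows for 30 min, and lysis reagents then allow TR-FRET detection of accumulated IP1.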
# [12] = biological target: Pyruvate kinase (Leishmania mexicana) (UniProt Q27686); test: qHTS Validation Assay for Inhibitors of Leishmania Mexicana Pyruvate Kinase (AID 945); conditions: purified L. mexicana pyruvate kinase, enzyme activity, E451W mutant enzyme; series mostly up to 57.5 µM
# In short: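 Compounds are tested as eight-point concentration series. Reactions contain 0.2 nM LmPYK E451W, 0.5 mM PEP, 0.1 mM ADP, 7 mM MgCl2 and 50 mM KCl at pH 7.2, run 1 h at room temperature, then read by PKLight luminescence.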
# [13] = biological target: Pyruvate kinase PKM (Homo sapiens) (UniProt P14618); test: qHTS Assay for Activators of Human Muscle Pyruvate Kinase (AID 954; active means well fitted curve in the direction sought with a large enough effect, not every such curve was filed as active); conditions: purified human muscle pyruvate kinase, luciferase-coupled luminescence, 1 h; series mostly up to 57.5 µM
# In short: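 A coupled luminescent readout tracked ATP made from ADP by purified PKM2. Final conditions included 0.1 nM enzyme, PEP and ADP at 0.5 and 0.1 mM, pH 7.2 imidazole buffer with BSA, and a one-hour room-temperature reaction.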
# [14] = biological target: Alpha-galactosidase A (Homo sapiens) (UniProt P06280); test: Counterscreen for Glucocerebrosidase Inhibitors: qHTS Assay for Human alpha-Galactosidase at pH 4.5 (AID 992); conditions: purified enzyme, fluorogenic substrate; series mostly up to 76.9 µM
# In short: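 Citrate buffer pH 4.5, Tween-20 0.005%. Enzyme 2 nM, substrate 80 uM, 20 min RT. Stop pH 10. Fluorescence Ex 365/Em 440. AC50 by Hill fit.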
# [15] = biological target: alpha-glucosidase (Oryza sativa, rice) (UniProt Q653V4); test: Counterscreen for Glucocerebrosidase Inhibitors: qHTS Assay for Rice alpha-Glucosidase at pH 5.0 (AID 997); conditions: rice alpha-glucosidase enzyme activity; series mostly up to 76.9 µM
# In short: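 Endpoint fluorogenic assay at pH 5.0: compounds (0.7 nM to 77 uM) titrated against 4 nM rice enzyme and 400 uM 4-MU-alpha-glucoside for 20 min at room temperature; NaOH/glycine stop, read ex 365/em 440 nm, Hill-fitted AC50.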
# [16] = Validation of Assay for Modulators of Lamin A Splicing (AID 1459; active means well fitted curve in the direction sought with a large enough effect in the signal ratio; the % refers to the signal ratio;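 further: cells exposed to compound for two days before reading; ratio rise marks activators and ratio drop marks inhibitors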); conditions: Lamin A splicing dual RFP/GFP fluorescence reporter; series mostly up to 9.22 µM
# In short: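 S3 HeLa stably expressing lamin A-EGFP splicing minigene and DsRed2, 600 cells/well in Opti-MEM with 2% FBS, treated 48 h at 37C; laser-scanning cytometry gives GFP/RFP total intensity ratio; ancitabine positive control, 0.5% DMSO vehicle.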
# [17] = qHTS for differential inhibitors of proliferation of Plasmodium falciparum line GB4 (AID 1816); conditions: series mostly up to 28.7 µM;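 further: parasite growth measured after 72 h incubation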
# [18] = qHTS for differential inhibitors of proliferation of Plasmodium falciparum line 3D7 (AID 1876);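 further: parasite growth measured after three days of culture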; conditions: P. falciparum 3D7 proliferation inhibition; series mostly up to 28.7 µM
# [19] = qHTS for differential inhibitors of proliferation of Plasmodium falciparum line D10 (AID 1877); conditions: series mostly up to 28.7 µM;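 further: parasites grown with compound for 72 h before DNA staining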
# [20] = biological target: Cytochrome P450 2C19 (Homo sapiens) (UniProt P33261); test: qHTS Assay for Inhibitors and Substrates of Cytochrome P450 2C19 (AID 899); conditions: recombinant CYP2C19, luciferin-H EGE luminescence; series mostly up to 11.4 µM; further: nearly all actives have a fitted effect of over 60% in size
# In short: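 NADPH-dependent conversion of Luciferin-H EGE (10uM, at KM) by 5nM enzyme in 50mM KPO4, 60 min at 37C following 10 min compound preincubation. Stopped with luciferin detection buffer; luminescence read after 20 min.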
# [21] = measured here: cell count channel max response
# [22] = measured here: lipid channel max response
# Sequence of Cytochrome P450 3A4 (Homo sapiens) (P08684 whole entry, looked up): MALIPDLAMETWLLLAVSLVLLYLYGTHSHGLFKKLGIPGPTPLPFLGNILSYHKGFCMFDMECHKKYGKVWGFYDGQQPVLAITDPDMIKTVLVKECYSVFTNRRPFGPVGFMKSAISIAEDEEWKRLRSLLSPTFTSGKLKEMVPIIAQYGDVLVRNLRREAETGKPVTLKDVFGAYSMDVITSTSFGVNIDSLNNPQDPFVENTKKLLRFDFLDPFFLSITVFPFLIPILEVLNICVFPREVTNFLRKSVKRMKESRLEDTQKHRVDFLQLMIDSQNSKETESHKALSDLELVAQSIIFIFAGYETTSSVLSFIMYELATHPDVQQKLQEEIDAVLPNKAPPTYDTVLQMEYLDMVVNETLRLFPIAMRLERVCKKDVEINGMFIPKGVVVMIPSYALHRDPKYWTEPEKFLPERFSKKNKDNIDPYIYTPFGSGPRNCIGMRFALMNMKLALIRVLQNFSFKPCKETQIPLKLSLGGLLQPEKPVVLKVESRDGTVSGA
# Sequence of DNA repair nuclease/redox regulator APEX1 (Homo sapiens) (P27695 whole entry, looked up): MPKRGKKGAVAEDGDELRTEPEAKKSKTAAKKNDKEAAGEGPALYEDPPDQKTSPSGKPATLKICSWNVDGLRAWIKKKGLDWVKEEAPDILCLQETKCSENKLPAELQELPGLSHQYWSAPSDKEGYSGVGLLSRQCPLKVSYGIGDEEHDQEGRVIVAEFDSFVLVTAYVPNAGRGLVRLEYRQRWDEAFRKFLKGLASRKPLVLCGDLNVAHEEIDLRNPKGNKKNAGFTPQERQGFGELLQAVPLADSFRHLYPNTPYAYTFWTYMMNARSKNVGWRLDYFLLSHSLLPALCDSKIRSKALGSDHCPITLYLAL
# Sequence of Muscarinic acetylcholine receptor M1 (Rattus norvegicus) (P08482 whole entry, looked up): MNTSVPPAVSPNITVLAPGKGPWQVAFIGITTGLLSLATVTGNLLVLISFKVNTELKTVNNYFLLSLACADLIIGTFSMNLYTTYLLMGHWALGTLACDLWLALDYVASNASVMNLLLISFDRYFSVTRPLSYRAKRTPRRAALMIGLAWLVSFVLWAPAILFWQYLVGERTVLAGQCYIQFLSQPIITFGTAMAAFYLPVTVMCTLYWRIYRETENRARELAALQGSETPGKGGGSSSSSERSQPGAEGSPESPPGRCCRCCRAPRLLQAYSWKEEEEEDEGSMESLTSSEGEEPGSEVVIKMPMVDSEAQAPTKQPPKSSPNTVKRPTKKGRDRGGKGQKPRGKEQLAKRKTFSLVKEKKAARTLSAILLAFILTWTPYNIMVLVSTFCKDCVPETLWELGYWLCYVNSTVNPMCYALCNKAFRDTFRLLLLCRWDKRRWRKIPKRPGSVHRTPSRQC
# Sequence of Cytochrome P450 2C19 (Homo sapiens) (P33261 whole entry, looked up): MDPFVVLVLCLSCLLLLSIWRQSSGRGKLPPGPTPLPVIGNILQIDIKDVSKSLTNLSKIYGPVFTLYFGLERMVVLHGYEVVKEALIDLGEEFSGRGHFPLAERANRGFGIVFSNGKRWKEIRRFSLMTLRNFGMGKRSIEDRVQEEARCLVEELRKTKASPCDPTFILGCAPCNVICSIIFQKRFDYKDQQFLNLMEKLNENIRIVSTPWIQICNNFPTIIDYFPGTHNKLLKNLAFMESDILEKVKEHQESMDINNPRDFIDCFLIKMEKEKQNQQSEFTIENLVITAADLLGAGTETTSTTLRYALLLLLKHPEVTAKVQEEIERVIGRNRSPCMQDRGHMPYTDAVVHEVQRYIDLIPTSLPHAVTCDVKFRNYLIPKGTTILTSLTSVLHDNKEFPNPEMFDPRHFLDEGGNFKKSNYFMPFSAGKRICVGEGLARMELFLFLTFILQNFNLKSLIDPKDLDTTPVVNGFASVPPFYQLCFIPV
# Sequence of Pyruvate kinase PKM (Homo sapiens) (P14618 whole entry, looked up): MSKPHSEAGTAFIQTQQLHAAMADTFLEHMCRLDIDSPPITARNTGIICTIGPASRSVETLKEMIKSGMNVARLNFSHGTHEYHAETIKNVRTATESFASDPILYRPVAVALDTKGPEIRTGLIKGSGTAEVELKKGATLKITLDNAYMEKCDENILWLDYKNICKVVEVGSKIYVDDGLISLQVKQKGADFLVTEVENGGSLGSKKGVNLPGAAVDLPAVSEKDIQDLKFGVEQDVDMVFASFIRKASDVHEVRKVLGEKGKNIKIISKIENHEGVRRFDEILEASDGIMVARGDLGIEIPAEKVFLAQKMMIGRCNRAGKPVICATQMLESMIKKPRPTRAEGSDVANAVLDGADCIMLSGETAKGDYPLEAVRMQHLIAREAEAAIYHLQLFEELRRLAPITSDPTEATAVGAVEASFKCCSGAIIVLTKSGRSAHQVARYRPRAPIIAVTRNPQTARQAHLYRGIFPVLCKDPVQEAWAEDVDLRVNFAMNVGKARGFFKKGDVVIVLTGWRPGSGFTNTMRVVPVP
# Sequence of Alpha-galactosidase A (Homo sapiens) (P06280 whole entry, looked up): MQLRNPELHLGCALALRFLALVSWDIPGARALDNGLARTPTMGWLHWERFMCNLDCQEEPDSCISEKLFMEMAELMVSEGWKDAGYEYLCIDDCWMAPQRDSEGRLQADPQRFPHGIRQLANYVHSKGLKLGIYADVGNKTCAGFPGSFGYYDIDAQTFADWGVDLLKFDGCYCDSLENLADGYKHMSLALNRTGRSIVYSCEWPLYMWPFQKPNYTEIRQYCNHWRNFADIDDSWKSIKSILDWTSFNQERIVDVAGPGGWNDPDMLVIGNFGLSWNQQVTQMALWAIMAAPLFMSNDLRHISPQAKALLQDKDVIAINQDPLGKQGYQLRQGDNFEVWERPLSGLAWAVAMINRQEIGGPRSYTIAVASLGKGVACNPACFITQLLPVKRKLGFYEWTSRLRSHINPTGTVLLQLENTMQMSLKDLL
# Sequence of Pyruvate kinase (Leishmania mexicana) (Q27686 2-499 E452W): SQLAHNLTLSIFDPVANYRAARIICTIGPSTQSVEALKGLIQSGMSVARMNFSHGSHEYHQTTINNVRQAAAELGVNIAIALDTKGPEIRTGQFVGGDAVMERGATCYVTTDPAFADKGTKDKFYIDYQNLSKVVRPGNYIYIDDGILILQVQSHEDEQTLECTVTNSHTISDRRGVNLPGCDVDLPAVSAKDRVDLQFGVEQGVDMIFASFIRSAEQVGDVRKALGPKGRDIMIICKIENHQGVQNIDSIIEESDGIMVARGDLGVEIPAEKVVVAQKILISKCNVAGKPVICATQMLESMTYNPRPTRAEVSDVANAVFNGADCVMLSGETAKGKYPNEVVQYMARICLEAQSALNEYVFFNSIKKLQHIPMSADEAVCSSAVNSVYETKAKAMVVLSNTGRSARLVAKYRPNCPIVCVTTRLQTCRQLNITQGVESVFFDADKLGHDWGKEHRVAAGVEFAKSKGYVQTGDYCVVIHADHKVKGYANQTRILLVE
smiles,measurement,setting,value
O=C(O)c1ccc2cc(-c3ccc(O)c(C45CC6CC(CC(C6)C4)C5)c3)ccc2c1,Potency,[1],31.6 µM (active)
same,outcome,[2],inactive
CC(C)c1ccc(Cn2ccc3c4c(N)nc(NC5CC5)nc4ccc32)cc1,Potency,[1],6.31 µM (active)
same,outcome,[2],inactive
CC[C@H](CO)Nc1nc(NCc2ccccc2)c2ncn(C(C)C)c2n1,"activity change, negative = inhibition",[3]; at 57.5 µM (top of the series),2.75% (inactive)
same,max response,[3]; [21],73%
same,max response,[3]; [22],78.1%
same,outcome,[4],inactive
same,outcome,[5],inactive
same,outcome,[6],inactive
COc1c(N2C[C@@H]3CCCN[C@H]3C2)c(F)cc2c(=O)c(C(=O)O)cn(C3CC3)c12,Potency,[1],inactive
same,outcome,[7],inactive
same,outcome,[8],inactive
Nc1ccc(S(=O)(=O)Nc2ncccn2)cc1,outcome,[7],inactive
same,outcome,[8],inactive
same,"activity change, negative = inhibition",[3]; at 25.7 µM (top of the series),0.373% (inactive)
same,max response,[3]; [21],-6.66%
same,max response,[3]; [22],-7.25%
O=c1c2ccccc2nc2n1CCc1c-2[nH]c2ccccc12,outcome,[2],inactive
same,outcome,[9],inactive
same,Potency,[10],0.316 µM (active)
same,outcome,[11],inactive
same,outcome,[12],inactive
same,outcome,[13],inactive
same,outcome,[14],inactive
same,outcome,[15],inactive
same,outcome,[16],inactive
same,"activity change, negative = inhibition",[3]; at 57.5 µM (top of the series),1.95% (inactive)
same,max response,[3]; [21],45%
same,max response,[3]; [22],50%
same,outcome,[4],inactive
same,outcome,[5],inactive
same,outcome,[6],inactive
same,outcome,[17],inactive
same,outcome,[18],inactive
same,outcome,[19],inactive
C[C@H]1C[C@@H]2[C@@H]([C@@H](O)C[C@@]3(C)[C@H]2CC[C@]3(O)C(=O)CO)[C@@]2(C)C=CC(=O)C=C12,"activity change, negative = inhibition",[3]; at 25.7 µM (top of the series),-1.2% (inactive)
same,max response,[3]; [21],-15.5%
same,max response,[3]; [22],-14.8%
CC[C@@]1(O)C(=O)OCc2c1cc1n(c2=O)Cc2cc3cc(O)ccc3nc2-1,outcome,[8],inactive
same,"activity change, negative = inhibition",[3]; at 57.5 µM (top of the series),-14.2% (inactive)
same,max response,[3]; [21],-6.87%
same,max response,[3]; [22],-17.5%
Cc1coc2c1C(=O)C(=O)c1c-2ccc2c1CCCC2(C)C,Potency,[1],inactive
same,outcome,[7],inactive
same,outcome,[8],inactive
same,"activity change, negative = inhibition",[3]; at 57.5 µM (top of the series),6.48% (inactive)
same,max response,[3]; [21],16.1%
same,max response,[3]; [22],23.2%
O=C(O)[C@H](Cc1c[nH]c2ccccc12)N1C(=O)c2ccccc2C1=O,outcome,[20],inactive

# Reference: PubChem BioAssay (NCATS)
